# Publication PMC7862700, “An all-to-all approach to the identification of sequence-specific readers for epigenetic DNA modifications on cytosine”
# Columns and labels:
# Assay in all cases: DAPPL (digital affinity profiling via proximity ligation, sequencing); 10 mM Tris-HCl pH 7.5, 50 mM NaCl, 1 mM DTT, 4% glycerol, room temperature, 30 min; GST-TFs on glutathione beads, 16-mer random dsDNA library, 0.1% formaldehyde crosslink after washing; high values mean tight binding
# Details in all cases: protein: recombinant; tags: N-terminal GST; dsDNA, one strand shown
# ERF = target: T1, ERF (Homo sapiens, UniProt P50548 1-548)
# T1 sequence: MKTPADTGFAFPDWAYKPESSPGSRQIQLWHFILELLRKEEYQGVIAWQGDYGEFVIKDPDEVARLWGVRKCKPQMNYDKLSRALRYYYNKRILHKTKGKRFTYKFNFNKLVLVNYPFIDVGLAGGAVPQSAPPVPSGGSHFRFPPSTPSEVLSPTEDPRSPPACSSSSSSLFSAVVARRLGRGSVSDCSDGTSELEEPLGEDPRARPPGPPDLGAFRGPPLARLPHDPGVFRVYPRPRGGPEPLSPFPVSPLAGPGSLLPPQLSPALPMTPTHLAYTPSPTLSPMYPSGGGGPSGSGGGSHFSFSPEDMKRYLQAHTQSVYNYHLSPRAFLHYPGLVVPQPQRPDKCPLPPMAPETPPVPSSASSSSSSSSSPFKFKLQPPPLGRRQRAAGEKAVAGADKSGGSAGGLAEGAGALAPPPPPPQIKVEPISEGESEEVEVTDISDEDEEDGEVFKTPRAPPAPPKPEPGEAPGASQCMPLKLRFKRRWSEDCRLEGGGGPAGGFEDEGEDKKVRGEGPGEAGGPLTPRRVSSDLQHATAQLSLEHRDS
# Outline: (§1)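 Binding signal is defined as a hexamer's read frequency for one factor over its frequency for the tag-only sample. To obtain reads, GST-fused human transcription factors were expressed in yeast, captured on glutathione beads, barcoded with DNA and pooled with that sample. Pools met 200 nmole of a 16-mer random double-stranded DNA library in Tris/NaCl/DTT/glycerol buffer for 30 min at room temperature before washing, 0.1% formaldehyde crosslinking, proximity ligation (BsaI/T4 ligase, 1 h, 37 °C), PCR and Illumina NextSeq500 sequencing.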
# ETV3L = target: T2, ETV3L (Homo sapiens, UniProt Q6ZN32 1-361)
# T2 sequence: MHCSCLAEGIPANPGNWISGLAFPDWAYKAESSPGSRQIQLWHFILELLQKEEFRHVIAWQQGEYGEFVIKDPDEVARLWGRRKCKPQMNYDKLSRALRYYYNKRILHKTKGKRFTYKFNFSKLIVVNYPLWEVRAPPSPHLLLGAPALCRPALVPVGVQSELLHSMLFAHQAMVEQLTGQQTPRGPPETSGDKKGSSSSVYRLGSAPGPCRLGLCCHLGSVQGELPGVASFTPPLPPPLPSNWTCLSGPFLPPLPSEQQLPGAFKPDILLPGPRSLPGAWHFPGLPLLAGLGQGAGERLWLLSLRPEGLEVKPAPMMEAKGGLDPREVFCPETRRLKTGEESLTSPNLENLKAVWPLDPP
# Outline: as §1
# ETS2 = target: T3, ETS2 (Homo sapiens, UniProt P15036 1-469)
# T3 sequence: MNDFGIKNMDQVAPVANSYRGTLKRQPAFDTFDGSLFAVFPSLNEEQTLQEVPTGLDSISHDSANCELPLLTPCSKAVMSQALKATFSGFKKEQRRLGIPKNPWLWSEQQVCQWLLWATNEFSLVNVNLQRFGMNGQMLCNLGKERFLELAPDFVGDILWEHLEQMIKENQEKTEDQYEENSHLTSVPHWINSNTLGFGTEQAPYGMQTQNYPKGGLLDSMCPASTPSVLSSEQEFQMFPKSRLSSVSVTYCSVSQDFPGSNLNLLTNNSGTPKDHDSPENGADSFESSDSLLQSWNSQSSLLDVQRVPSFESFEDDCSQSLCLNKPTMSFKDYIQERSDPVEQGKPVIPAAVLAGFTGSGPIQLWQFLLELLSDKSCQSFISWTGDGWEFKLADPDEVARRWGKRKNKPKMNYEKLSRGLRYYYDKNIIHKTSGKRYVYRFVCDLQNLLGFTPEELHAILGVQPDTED
# Outline: as §1
# SPDEF = target: T4, SPDEF (Homo sapiens, UniProt O95238 1-335)
# T4 sequence: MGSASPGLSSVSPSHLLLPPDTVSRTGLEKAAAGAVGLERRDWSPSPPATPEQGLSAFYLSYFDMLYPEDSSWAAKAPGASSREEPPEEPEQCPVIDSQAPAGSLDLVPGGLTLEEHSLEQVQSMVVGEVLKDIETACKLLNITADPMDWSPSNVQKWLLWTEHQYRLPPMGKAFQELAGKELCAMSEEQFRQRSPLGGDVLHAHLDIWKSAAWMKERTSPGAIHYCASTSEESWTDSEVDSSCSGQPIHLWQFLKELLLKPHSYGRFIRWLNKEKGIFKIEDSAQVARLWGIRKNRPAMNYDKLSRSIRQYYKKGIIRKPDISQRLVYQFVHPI
# Outline: as §1
# ETV7 = target: T5, ETV7 (Homo sapiens, UniProt Q9Y603 1-341)
# T5 sequence: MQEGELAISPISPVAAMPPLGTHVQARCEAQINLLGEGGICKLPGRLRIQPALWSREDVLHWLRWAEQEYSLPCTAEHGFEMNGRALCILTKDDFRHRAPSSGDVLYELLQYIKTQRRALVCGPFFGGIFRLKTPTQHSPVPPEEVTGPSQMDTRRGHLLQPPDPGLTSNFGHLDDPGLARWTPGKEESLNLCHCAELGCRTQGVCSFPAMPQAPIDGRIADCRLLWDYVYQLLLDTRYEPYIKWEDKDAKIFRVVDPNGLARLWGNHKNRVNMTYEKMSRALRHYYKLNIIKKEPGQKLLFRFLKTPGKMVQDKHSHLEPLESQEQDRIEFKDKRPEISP
# Outline: as §1
# ELF5 = target: T6, ELF5 (Homo sapiens, UniProt Q9UKW6-2 1-255)
# T6 sequence: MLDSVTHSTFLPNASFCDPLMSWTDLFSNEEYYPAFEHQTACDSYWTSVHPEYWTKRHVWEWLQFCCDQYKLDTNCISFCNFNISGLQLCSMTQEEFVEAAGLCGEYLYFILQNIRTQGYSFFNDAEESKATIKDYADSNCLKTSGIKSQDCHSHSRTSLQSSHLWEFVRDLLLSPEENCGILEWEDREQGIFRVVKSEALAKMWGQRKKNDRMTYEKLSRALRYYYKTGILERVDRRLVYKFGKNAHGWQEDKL
# Outline: as §1
# ETV3 = target: T7, ETV3 (Homo sapiens, UniProt P41162-2 1-143)
# T7 sequence: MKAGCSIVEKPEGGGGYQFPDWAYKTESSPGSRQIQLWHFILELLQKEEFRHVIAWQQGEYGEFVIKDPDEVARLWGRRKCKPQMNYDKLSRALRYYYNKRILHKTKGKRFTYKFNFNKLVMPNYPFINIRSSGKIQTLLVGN
# Outline: as §1
# ETV6 = ETV6 (Homo sapiens, UniProt P41212 1-452)
# Outline: as §1
# Sequence of ETV6 (P41212 whole entry): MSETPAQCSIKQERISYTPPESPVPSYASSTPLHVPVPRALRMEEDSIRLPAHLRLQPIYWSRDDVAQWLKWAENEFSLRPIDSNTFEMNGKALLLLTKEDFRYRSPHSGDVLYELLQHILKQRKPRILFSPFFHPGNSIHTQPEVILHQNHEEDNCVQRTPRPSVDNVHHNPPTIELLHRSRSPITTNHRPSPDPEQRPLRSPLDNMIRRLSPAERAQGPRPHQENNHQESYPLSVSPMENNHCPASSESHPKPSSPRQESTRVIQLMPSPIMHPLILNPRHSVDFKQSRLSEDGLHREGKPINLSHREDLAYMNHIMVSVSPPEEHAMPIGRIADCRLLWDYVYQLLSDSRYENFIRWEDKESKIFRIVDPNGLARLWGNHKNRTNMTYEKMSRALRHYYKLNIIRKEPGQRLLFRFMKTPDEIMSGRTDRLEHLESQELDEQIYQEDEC
Sequence,binding signal (ERF),binding signal (ETV3L),binding signal (ETS2),binding signal (SPDEF),binding signal (ETV7),binding signal (ELF5),binding signal (ETV3),binding signal (ETV6)
GTTCTC,"1.22 fold enrichment (6-mer frequency, TF over GST control)","1.35 fold enrichment (6-mer frequency, TF over GST control)","1.24 fold enrichment (6-mer frequency, TF over GST control)","1.22 fold enrichment (6-mer frequency, TF over GST control)","1.26 fold enrichment (6-mer frequency, TF over GST control)","1.25 fold enrichment (6-mer frequency, TF over GST control)","1.35 fold enrichment (6-mer frequency, TF over GST control)","1.23 fold enrichment (6-mer frequency, TF over GST control)"
TCGACA,"1.35 fold enrichment (6-mer frequency, TF over GST control)","1.3 fold enrichment (6-mer frequency, TF over GST control)","1.31 fold enrichment (6-mer frequency, TF over GST control)","1.23 fold enrichment (6-mer frequency, TF over GST control)","1.39 fold enrichment (6-mer frequency, TF over GST control)","1.27 fold enrichment (6-mer frequency, TF over GST control)","1.4 fold enrichment (6-mer frequency, TF over GST control)","1.42 fold enrichment (6-mer frequency, TF over GST control)"
TCTGAT,"1.22 fold enrichment (6-mer frequency, TF over GST control)","1.29 fold enrichment (6-mer frequency, TF over GST control)","1.29 fold enrichment (6-mer frequency, TF over GST control)","1.22 fold enrichment (6-mer frequency, TF over GST control)","1.23 fold enrichment (6-mer frequency, TF over GST control)","1.19 fold enrichment (6-mer frequency, TF over GST control)","1.21 fold enrichment (6-mer frequency, TF over GST control)","1.19 fold enrichment (6-mer frequency, TF over GST control)"
CGAACC,"1.12 fold enrichment (6-mer frequency, TF over GST control)","1.15 fold enrichment (6-mer frequency, TF over GST control)","1.14 fold enrichment (6-mer frequency, TF over GST control)","1.23 fold enrichment (6-mer frequency, TF over GST control)","1.11 fold enrichment (6-mer frequency, TF over GST control)","1.09 fold enrichment (6-mer frequency, TF over GST control)","1.07 fold enrichment (6-mer frequency, TF over GST control)","1.1 fold enrichment (6-mer frequency, TF over GST control)"
TTCCGA,"1.5 fold enrichment (6-mer frequency, TF over GST control)","1.48 fold enrichment (6-mer frequency, TF over GST control)","1.67 fold enrichment (6-mer frequency, TF over GST control)","1.47 fold enrichment (6-mer frequency, TF over GST control)","1.64 fold enrichment (6-mer frequency, TF over GST control)","1.78 fold enrichment (6-mer frequency, TF over GST control)","1.68 fold enrichment (6-mer frequency, TF over GST control)","1.85 fold enrichment (6-mer frequency, TF over GST control)"
CTCGAT,"1.37 fold enrichment (6-mer frequency, TF over GST control)","1.44 fold enrichment (6-mer frequency, TF over GST control)","1.36 fold enrichment (6-mer frequency, TF over GST control)","1.22 fold enrichment (6-mer frequency, TF over GST control)","1.31 fold enrichment (6-mer frequency, TF over GST control)","1.22 fold enrichment (6-mer frequency, TF over GST control)","1.36 fold enrichment (6-mer frequency, TF over GST control)","1.3 fold enrichment (6-mer frequency, TF over GST control)"
ATACAT,"1.27 fold enrichment (6-mer frequency, TF over GST control)","1.2 fold enrichment (6-mer frequency, TF over GST control)","1.24 fold enrichment (6-mer frequency, TF over GST control)","1.6 fold enrichment (6-mer frequency, TF over GST control)","1.36 fold enrichment (6-mer frequency, TF over GST control)","1.29 fold enrichment (6-mer frequency, TF over GST control)","1.26 fold enrichment (6-mer frequency, TF over GST control)","1.28 fold enrichment (6-mer frequency, TF over GST control)"
TCGATC,"1.12 fold enrichment (6-mer frequency, TF over GST control)","1.2 fold enrichment (6-mer frequency, TF over GST control)","1.15 fold enrichment (6-mer frequency, TF over GST control)","1.09 fold enrichment (6-mer frequency, TF over GST control)","1.17 fold enrichment (6-mer frequency, TF over GST control)","1.11 fold enrichment (6-mer frequency, TF over GST control)","1.18 fold enrichment (6-mer frequency, TF over GST control)","1.11 fold enrichment (6-mer frequency, TF over GST control)"
TACATG,"1.34 fold enrichment (6-mer frequency, TF over GST control)","1.2 fold enrichment (6-mer frequency, TF over GST control)","1.2 fold enrichment (6-mer frequency, TF over GST control)","1.21 fold enrichment (6-mer frequency, TF over GST control)","1.25 fold enrichment (6-mer frequency, TF over GST control)","1.16 fold enrichment (6-mer frequency, TF over GST control)","1.33 fold enrichment (6-mer frequency, TF over GST control)","1.24 fold enrichment (6-mer frequency, TF over GST control)"
AAGTTA,"1.24 fold enrichment (6-mer frequency, TF over GST control)","1.18 fold enrichment (6-mer frequency, TF over GST control)","1.24 fold enrichment (6-mer frequency, TF over GST control)","1.08 fold enrichment (6-mer frequency, TF over GST control)","1.21 fold enrichment (6-mer frequency, TF over GST control)","1.21 fold enrichment (6-mer frequency, TF over GST control)","1.19 fold enrichment (6-mer frequency, TF over GST control)","1.3 fold enrichment (6-mer frequency, TF over GST control)"
CACTTT,"1.3 fold enrichment (6-mer frequency, TF over GST control)","1.24 fold enrichment (6-mer frequency, TF over GST control)","1.32 fold enrichment (6-mer frequency, TF over GST control)","1.16 fold enrichment (6-mer frequency, TF over GST control)","1.26 fold enrichment (6-mer frequency, TF over GST control)","1.23 fold enrichment (6-mer frequency, TF over GST control)","1.32 fold enrichment (6-mer frequency, TF over GST control)","1.26 fold enrichment (6-mer frequency, TF over GST control)"
TCCTCC,"1.46 fold enrichment (6-mer frequency, TF over GST control)","1.55 fold enrichment (6-mer frequency, TF over GST control)","1.51 fold enrichment (6-mer frequency, TF over GST control)","1.61 fold enrichment (6-mer frequency, TF over GST control)","1.44 fold enrichment (6-mer frequency, TF over GST control)","2.04 fold enrichment (6-mer frequency, TF over GST control)","1.55 fold enrichment (6-mer frequency, TF over GST control)","1.51 fold enrichment (6-mer frequency, TF over GST control)"
GCCTTC,"1.47 fold enrichment (6-mer frequency, TF over GST control)","1.45 fold enrichment (6-mer frequency, TF over GST control)","1.44 fold enrichment (6-mer frequency, TF over GST control)","1.47 fold enrichment (6-mer frequency, TF over GST control)","1.47 fold enrichment (6-mer frequency, TF over GST control)","1.67 fold enrichment (6-mer frequency, TF over GST control)","1.63 fold enrichment (6-mer frequency, TF over GST control)","1.47 fold enrichment (6-mer frequency, TF over GST control)"
TTTTCT,"1.36 fold enrichment (6-mer frequency, TF over GST control)","1.35 fold enrichment (6-mer frequency, TF over GST control)","1.32 fold enrichment (6-mer frequency, TF over GST control)","1.28 fold enrichment (6-mer frequency, TF over GST control)","1.42 fold enrichment (6-mer frequency, TF over GST control)","1.26 fold enrichment (6-mer frequency, TF over GST control)","1.54 fold enrichment (6-mer frequency, TF over GST control)","1.32 fold enrichment (6-mer frequency, TF over GST control)"
AGCTTC,"1.75 fold enrichment (6-mer frequency, TF over GST control)","1.64 fold enrichment (6-mer frequency, TF over GST control)","1.77 fold enrichment (6-mer frequency, TF over GST control)","1.67 fold enrichment (6-mer frequency, TF over GST control)","1.65 fold enrichment (6-mer frequency, TF over GST control)","2.21 fold enrichment (6-mer frequency, TF over GST control)","1.77 fold enrichment (6-mer frequency, TF over GST control)","1.84 fold enrichment (6-mer frequency, TF over GST control)"
